Reference: PubChem BioAssay (NCATS)
Results filed as inconclusive are left out. Activity calls are given as the source filed them. Unless noted, the call rests on the fitted dose curve; in most records, active means well fitted curve in either direction with a large enough effect (not every such curve was filed as active); inconclusive means small, poorly fitted or top-dose-only effect, or another doubt; inactive means flat fitted curve, though single readings scatter.

Legend:
[1] = molecular target: Lysosomal acid glucosylceramidase (Homo sapiens) (UniProt P04062); test: Glucocerebrosidase-p2 (AID 348; in the data active means potency below about 10 µM; further: potency means the concentration at half of the fitted maximal effect); settings: purified GBA, blue fluorogenic substrate, 40 min
Method in brief: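 Compounds titrated from 0.6 nM upwards against 0.2 nM enzyme in pH 5.9 citric acid/KH2PO4, taurocholate, tween-20; blue fluorogenic substrate 80 uM, 40 min room temperature, stopped and read Ex 365/Em 440 for AC50.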

[2] = AP1 Signaling Pathway (AID 357); settings: ME-180 AP-1-bla reporter, EGF-induced, beta-lactamase ratio, 5 h; at 7.69 µM (top of the series) unless noted;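 further: ME-180 reporter cells stimulated with EGF at its EC50 level; on the % scale 0 is the no-effect control and ±100 the full control effect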
Method in brief: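 Modulation of EGF-driven AP-1 transcription was assessed with a beta-lactamase reporter in ME-180 cells. Compound and EC50 EGF were co-incubated 5 hours at 37 °C before 2.5-hour CCF4 loading at room temperature and dual-emission reading.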

[3] = molecular target: Cytochrome P450 1A2 (Homo sapiens) (UniProt P05177); test: p450-cyp1a2 (AID 410; calls by dose curve; further: potency means the concentration at half of the fitted maximal effect;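 on activity change, negative = inhibition: -100% = full effect of reference inhibitor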); settings: recombinant CYP1A2, luciferin-ME demethylation, luminescence; series mostly up to 57 µM
Method in brief: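 20nM CYP1A2 with 100uM Luciferin-ME (at Km) in 100mM KPO4; compound preincubated 10 min, NADPH regeneration added, 60 min at room temperature. Luciferin quantified by luminescence after detection reagent; normalized to 57 uM furafylline.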

[4] = NFAT Signaling Pathway (AID 444); settings: Jurkat NFAT-bla M1, carbachol, beta-lactamase ratio, 5 h; at 7.69 µM (top of the series) unless noted;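 further: carbachol stimulus at about its EC50 of 1 µM final; on the % scale 0 is the no-effect control and ±100 the full control effect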
Method in brief: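 Jurkat cells with NFAT-driven β-lactamase reporter and co-expressed M1 receptor, stimulated with carbachol (final 1 uM, ~EC50), compound titration, 5 h at 37 °C. CCF4 loaded 1 h at RT; 460/530 nm ratio gave %activity and AC50.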

[5] = Stat Signaling Pathway (AID 446); settings: ME-180 SIE beta-lactamase reporter, IL-6 stimulated, 5 h; at 7.69 µM (top of the series) unless noted;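 further: ME-180 cervical cancer cells given 40 pM IL-6 alongside compound; SIE-controlled beta-lactamase reporter measured as 460/530 nm FRET emission ratio; on the % scale 0 is the no-effect control and ±100 the full control effect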
Method in brief: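 ME-180 cells carrying a SIE-driven beta-lactamase reporter are stimulated with 40 pM IL-6 for 5 h at 37C in the presence of compound. The 460/530 nm FRET substrate ratio is read after 2.5 h at RT. Data are normalised to 300 pM IL-6 and to 125 nM JAK inhibitor controls.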

[6] = molecular target: Glucocorticoid receptor (Homo sapiens) (UniProt P04150); test: GR-EFC Redistribution (AID 451; calls by dose curve; further: potency means the concentration at half of the fitted maximal effect); settings: CHO-K1 GR-EFC translocation, beta-gal luminescence, 2 h
Method in brief: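 CHO-K1 cells expressing nuclear EA and GR-ED fragments of b-gal; compounds titrated up to 46 uM final, 2 h at 37 C. GR nuclear translocation read as complemented b-gal luminescence after 1 h RT detection.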

[7] = molecular target: Mitogen-activated protein kinase 10 (Mus musculus) (UniProt Q61831); test: JNK3 AlphaScreen Assay (AID 530); settings: JNK3 lysate, c-Jun phosphorylation; series mostly up to 57.1 µM;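 further: kinase came from lysate of stimulated human HepG2 cells; signal reports phosphorylation of biotinylated GST-cJun 1-79 at Ser73 with 10 µM ATP; on the % scale 0 is the no-effect control and ±100 the full control effect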
Method in brief: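 Pre-activated (IL-1β/TNFα) JNK3 in HepG2 lysates phosphorylates biotin-GST-cJun(1-79), 10 uM ATP; anti-phospho-cJun(Ser73) AlphaScreen read at room temperature, pH 7.6 Tris buffer. Compounds pre-incubated 15 min as titrations.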

[8] = molecular target: Cytochrome P450 3A4 (Homo sapiens) (UniProt P08684); test: qHTS Assay for Activators of Cytochrome P450 3A4 (AID 885; active means well fitted curve in the direction sought with a large enough effect; an effect the other way counts as inactive or inconclusive; further: nearly all actives have a fitted effect of over 65% in size); settings: recombinant CYP3A4, Luciferin-PPXE luminescence, 60 min; series mostly up to 57.1 µM
Method in brief: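 Human CYP3A4 (20 nM) with Luciferin-PPXE at 25 uM (its KM) in 200 mM KPO4; 10 min compound preincubation, then NADPH regeneration and 60 min reaction at RT. Luciferin read by luminescence; normalized to 57 uM ketoconazole full inhibition.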

[9] = molecular target: 3',5'-cyclic-AMP phosphodiesterase 4B (Homo sapiens) (UniProt Q07343); test: qHTS Assay for Inhibitors of PDE-IV (AID 607; active means well fitted activation curve with a large enough effect in the main read-out, with a control signal flat, not every such curve was filed as active; further: % of control where 0% means no effect); settings: HEK293 ACTOne CNG channel cells, membrane potential fluorescence; series mostly up to 22.9 µM
Method in brief: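 HEK293 ACTOne cells with CNG channel (1000/well), endogenous PDE4; membrane potential dye, compounds up to 22.9 uM final. Fluorescence Ex 535/Em 590; RO 20-1724 (100 uM final) as reference.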

[10] = qHTS Assay for Lipid Storage Modulators (AID 1519; calls by dose curve); settings: Drosophila S3 cells, BODIPY lipid droplet/cell ratio, laser cytometry, cells loaded with oleic acid; for activity change, negative = inhibition: at 57.5 µM (top of the series)
Method in brief: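 Cells seeded at 5,000 per well were treated with compounds over a concentration series and loaded with oleic acid (400 uM, as added). Lipid droplet fluorescence (488 nm excitation, 500-530 nm channel) was read by laser-scanning cytometry and normalized to 20 uM Triacsin C.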

[11] = molecular target: Glucocorticoid receptor (Homo sapiens) (UniProt P04150); test: GR-GFP Redistribution (AID 450;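 active means compounds whose dose series gives a full or clear partial fitted curve of increased nuclear translocation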; further: potency means the concentration at half of the fitted maximal effect); settings: U2OS GR-GFP nuclear translocation, laser cytometry, 2 h
[12] = molecular target: Dual specificity protein kinase CLK4 (Homo sapiens) (UniProt Q9HAZ1); test: qHTS Assay for Inhibitors of CDC-like Kinase 4 (Kinase-Glo Assay) (AID 1770; active means well fitted curve in the direction sought with a large enough effect; an effect the other way counts as inactive or inconclusive; further: on the % scale 0 is the no-effect control and ±100 the full control effect; nearly all actives have a fitted effect of over 65% in size); settings: recombinant Clk4, Kinase-Glo ATP depletion luminescence; series mostly up to 66.7 µM
Method in brief: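 Recombinant human Clk4 (25 nM) phosphorylated RS repeat peptide (100 uM) with 1 uM ATP in Tris pH 7.5/MgCl2/EGTA/DTT/Triton buffer for 4.5 h at room temperature. Residual ATP was quantified by Kinase-Glo luciferase luminescence.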

[13] = molecular target: Dual specificity protein kinase CLK4 (Homo sapiens) (UniProt Q9HAZ1); test: qHTS Assay for Inhibitors of CDC-like Kinase 4 (ADP-Glo Assay) (AID 1771; active means well fitted curve in the direction sought with a large enough effect; an effect the other way counts as inactive or inconclusive; further: on the % scale 0 is the no-effect control and ±100 the full control effect; nearly all actives have a fitted effect of over 70% in size); settings: recombinant CLK4, ADP-Glo luminescence; series mostly up to 80 µM
Method in brief: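 25 nM Clk4 with 100 uM RS repeat peptide and 1 uM ATP (final) in buffer with 2 mM MgCl2, 0.5 mM EGTA, 2.5 mM DTT, 0.01% Triton X-100; 1 h at room temperature; ADP-Glo luminescence for ADP formed.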

[14] = molecular target: Dual specificity protein kinase CLK4 (Homo sapiens) (UniProt Q9HAZ1); test: qHTS Assay for Inhibitors of CDC-like Kinase 4 (ADP-FP Assay) (AID 1795; active means well fitted curve in the direction sought with a large enough effect; an effect the other way counts as inactive or inconclusive; further: on the % scale 0 is the no-effect control and ±100 the full control effect; nearly all actives have a fitted effect of over 60% in size); settings: Transcreener ADP fluorescence polarization; series mostly up to 50 µM
Method in brief: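 Recombinant human Clk4 (6.25 nM) phosphorylated RS repeat peptide (100 uM) with 1 uM ATP in Tris pH 7.5/MgCl2/EGTA/DTT/Triton buffer for one hour. ADP was quantified by Transcreener competitive fluorescence polarization against an ADP calibration curve.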

[15] = molecular target: Ubiquitin carboxyl-terminal hydrolase 1 (Homo sapiens) (UniProt O94782); test: Inhibitors of USP1/UAF1: Pilot qHTS (AID 504865; active means well fitted curve in the direction sought with a large enough effect; an effect the other way counts as inactive or inconclusive;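 further: rhodamine fluorescence freed from ubiquitin-rhodamine substrate followed over time; top concentration of the series differs between compounds; on the % scale 0 is the no-effect control and ±100 the full control effect; nearly all actives have a fitted effect of over 35% in size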); settings: purified USP1/UAF1, Ub-rhodamine cleavage fluorescence; series mostly up to 54.9 µM
Method in brief: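 USP1/UAF1 complex (1nM) preincubated with compound 15 min at room temperature, then Ub-Rho substrate (150nM final) added. Fluorescence read kinetically at 480/540 nm, 6 reads every 60 seconds. Buffer: 50mM HEPES pH 7.8, 0.5mM EDTA, 0.1 mg/ml BSA, 1mM TCEP, 0.01% Tween-20.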

[16] = measured here: cell count channel max response
[17] = measured here: lipid channel max response

Cytochrome P450 3A4 (Homo sapiens), sequence (P08684 whole entry, looked up): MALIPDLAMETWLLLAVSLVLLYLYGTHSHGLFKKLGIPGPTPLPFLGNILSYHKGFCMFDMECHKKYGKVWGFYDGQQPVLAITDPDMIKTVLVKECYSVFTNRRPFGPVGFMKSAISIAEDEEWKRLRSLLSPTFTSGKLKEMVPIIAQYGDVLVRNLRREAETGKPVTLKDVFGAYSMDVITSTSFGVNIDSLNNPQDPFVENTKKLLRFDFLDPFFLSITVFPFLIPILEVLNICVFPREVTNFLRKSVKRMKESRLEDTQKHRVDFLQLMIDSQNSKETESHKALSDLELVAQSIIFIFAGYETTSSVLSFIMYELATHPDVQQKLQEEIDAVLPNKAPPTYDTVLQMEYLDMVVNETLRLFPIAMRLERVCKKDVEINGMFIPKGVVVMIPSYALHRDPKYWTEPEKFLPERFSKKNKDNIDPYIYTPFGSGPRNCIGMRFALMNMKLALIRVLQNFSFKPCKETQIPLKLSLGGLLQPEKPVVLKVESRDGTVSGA
Cytochrome P450 1A2 (Homo sapiens), sequence (P05177 whole entry, looked up): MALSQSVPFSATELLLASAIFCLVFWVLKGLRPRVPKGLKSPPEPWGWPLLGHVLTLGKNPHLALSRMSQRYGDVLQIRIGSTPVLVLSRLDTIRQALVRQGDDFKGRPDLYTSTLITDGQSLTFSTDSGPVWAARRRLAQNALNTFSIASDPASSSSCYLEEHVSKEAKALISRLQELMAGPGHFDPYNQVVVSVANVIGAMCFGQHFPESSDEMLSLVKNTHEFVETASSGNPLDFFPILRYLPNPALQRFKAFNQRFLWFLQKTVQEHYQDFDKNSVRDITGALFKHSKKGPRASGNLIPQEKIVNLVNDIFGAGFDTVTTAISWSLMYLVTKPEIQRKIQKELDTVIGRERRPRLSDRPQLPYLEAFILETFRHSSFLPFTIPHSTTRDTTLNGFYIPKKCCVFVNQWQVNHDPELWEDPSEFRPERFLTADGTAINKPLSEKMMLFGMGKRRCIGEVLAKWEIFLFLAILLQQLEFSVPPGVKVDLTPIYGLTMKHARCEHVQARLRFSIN
3',5'-cyclic-AMP phosphodiesterase 4B (Homo sapiens), sequence (Q07343 whole entry, looked up): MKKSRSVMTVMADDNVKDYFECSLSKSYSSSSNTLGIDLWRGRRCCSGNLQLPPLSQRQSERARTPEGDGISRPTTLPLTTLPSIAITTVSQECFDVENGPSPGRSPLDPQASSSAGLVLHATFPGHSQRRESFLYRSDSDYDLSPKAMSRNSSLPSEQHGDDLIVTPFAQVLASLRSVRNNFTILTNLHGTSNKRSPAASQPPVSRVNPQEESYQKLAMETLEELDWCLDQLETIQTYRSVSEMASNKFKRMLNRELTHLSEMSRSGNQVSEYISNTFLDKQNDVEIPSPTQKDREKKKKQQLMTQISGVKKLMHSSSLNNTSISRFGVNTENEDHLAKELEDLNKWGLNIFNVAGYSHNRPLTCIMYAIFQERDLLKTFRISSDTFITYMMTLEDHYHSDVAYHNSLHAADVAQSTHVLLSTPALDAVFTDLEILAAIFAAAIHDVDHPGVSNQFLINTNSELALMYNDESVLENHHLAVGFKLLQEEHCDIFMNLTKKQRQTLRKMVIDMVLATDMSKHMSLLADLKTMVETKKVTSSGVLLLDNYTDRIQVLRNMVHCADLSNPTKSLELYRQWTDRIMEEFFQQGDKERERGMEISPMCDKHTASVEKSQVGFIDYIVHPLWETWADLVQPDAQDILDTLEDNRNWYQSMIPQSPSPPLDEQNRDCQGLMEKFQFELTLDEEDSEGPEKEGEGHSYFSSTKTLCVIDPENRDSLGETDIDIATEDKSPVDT
Dual specificity protein kinase CLK4 (Homo sapiens), sequence (Q9HAZ1 whole entry, looked up): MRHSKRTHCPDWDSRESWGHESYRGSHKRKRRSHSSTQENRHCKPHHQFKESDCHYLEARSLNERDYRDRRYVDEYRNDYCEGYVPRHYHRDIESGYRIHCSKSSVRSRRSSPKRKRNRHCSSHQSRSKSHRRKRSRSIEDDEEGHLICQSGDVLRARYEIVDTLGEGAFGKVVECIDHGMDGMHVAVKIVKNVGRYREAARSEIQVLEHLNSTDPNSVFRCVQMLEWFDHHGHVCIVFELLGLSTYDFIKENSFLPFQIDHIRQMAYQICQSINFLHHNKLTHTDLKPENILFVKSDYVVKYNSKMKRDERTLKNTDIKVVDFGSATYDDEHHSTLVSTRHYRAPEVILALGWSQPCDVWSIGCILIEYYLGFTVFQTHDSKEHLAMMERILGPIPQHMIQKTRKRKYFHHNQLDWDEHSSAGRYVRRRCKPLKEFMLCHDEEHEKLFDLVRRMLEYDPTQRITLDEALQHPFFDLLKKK
Glucocorticoid receptor (Homo sapiens), sequence (P04150 whole entry, looked up, the tested form may be a part): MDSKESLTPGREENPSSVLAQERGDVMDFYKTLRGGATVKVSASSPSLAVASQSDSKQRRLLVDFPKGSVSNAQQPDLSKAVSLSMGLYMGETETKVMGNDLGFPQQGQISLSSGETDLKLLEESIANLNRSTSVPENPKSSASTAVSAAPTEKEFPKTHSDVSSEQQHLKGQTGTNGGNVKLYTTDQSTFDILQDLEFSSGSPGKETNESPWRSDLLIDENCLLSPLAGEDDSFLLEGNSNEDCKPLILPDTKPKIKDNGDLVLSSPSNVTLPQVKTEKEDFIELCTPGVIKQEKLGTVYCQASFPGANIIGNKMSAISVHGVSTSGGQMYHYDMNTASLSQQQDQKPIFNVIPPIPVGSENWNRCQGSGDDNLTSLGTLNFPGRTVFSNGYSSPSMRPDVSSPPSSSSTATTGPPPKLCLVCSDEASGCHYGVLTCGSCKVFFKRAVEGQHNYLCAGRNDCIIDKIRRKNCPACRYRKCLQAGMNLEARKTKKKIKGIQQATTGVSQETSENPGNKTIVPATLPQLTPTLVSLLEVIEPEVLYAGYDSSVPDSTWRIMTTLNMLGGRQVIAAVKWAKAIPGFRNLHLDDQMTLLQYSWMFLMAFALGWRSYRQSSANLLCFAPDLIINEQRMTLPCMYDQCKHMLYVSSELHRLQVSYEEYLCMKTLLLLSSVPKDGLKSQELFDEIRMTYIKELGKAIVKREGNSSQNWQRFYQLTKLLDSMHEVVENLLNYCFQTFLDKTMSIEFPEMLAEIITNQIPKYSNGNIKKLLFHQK
Lysosomal acid glucosylceramidase (Homo sapiens), sequence (P04062 whole entry, looked up): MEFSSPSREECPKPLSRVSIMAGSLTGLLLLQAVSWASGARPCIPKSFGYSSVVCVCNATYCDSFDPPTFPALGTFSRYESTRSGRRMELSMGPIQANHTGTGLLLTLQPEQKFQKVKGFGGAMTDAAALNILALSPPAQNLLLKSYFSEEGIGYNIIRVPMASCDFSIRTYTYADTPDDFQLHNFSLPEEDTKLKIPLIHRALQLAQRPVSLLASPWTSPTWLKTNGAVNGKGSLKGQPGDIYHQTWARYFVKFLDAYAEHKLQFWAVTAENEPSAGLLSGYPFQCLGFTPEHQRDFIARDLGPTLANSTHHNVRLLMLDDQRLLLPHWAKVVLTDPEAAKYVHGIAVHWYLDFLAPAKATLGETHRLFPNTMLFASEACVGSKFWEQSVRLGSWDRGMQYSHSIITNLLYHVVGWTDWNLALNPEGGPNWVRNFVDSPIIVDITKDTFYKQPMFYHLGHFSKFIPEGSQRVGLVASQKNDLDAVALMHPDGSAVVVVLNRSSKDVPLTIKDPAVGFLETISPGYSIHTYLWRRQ
Ubiquitin carboxyl-terminal hydrolase 1 (Homo sapiens), sequence (O94782 whole entry, looked up): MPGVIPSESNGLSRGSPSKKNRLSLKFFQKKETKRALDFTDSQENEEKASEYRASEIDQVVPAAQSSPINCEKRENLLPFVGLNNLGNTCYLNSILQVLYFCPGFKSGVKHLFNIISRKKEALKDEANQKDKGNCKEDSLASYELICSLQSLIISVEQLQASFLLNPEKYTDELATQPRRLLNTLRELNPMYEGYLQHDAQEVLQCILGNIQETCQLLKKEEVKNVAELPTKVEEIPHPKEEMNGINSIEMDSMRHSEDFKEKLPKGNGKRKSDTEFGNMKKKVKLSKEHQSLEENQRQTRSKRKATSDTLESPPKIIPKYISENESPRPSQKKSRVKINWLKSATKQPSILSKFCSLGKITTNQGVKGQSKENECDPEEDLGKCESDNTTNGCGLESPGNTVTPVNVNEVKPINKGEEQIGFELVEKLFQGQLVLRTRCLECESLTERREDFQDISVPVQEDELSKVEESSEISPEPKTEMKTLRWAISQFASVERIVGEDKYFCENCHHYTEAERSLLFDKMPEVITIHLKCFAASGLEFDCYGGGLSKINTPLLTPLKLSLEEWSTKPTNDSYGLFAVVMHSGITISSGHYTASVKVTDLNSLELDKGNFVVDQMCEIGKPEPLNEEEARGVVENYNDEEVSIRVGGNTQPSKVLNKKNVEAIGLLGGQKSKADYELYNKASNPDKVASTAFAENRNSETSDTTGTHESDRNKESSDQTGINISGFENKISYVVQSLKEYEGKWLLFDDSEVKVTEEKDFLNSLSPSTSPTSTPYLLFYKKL

Row | Structure (SMILES) | Potency [1] | activity change, negative = inhibition [2] | Potency [3] | activity change, negative = inhibition [4] | activity, negative = inhibition [5] | Potency [6] | outcome [7] | Potency [8] | Potency [9] | activity change, negative = inhibition [10] | max response [10, 16] [%] | max response [10, 17] [%] | Potency [11] | Potency [12] | Potency [13] | Potency [14] | Potency [15]
1 | COc1ccc(-n2c(=O)c(C)nc3cnc(N4CCNCC4)nc32)cc1 | > 11.4 µM (inactive) | -6.88% (inactive) | 15.8 µM (active) | -7.6% (inactive) | 7.09% (inactive) | > 46 µM (inactive) | inactive | inactive | – | – | – | – | – | – | – | – | –
2 | CC(C)NC(=O)N1CC2(CCN(C(=O)c3ccncc3)CC2)C1 | > 11.4 µM (inactive) | 13% (inactive) | inactive | 10.6% (inactive) | 7.63% (inactive) | > 46 µM (inactive) | inactive | inactive | inactive | -0.244% (inactive) | 11.6 | 15.6 | – | – | – | – | –
3 | CCCCNc1nc(C)nc2c1nc(C)n2CCC | – | – | – | – | – | – | inactive | inactive | – | – | – | – | – | – | – | – | –
4 | CN1CCN(c2ncc3nc(-c4cccs4)c(=O)n(-c4ccccc4)c3n2)CC1 | > 11.4 µM (inactive) | – | 3.16 µM (active) | – | – | > 46 µM (inactive) | inactive | inactive | inactive | -0.619% (inactive) | 22.3 | 18.9 | > 9.22 µM (inactive) | inactive | inactive | inactive | inactive
5 | COc1cccc(Nc2ncc3nc(C)c(=O)n(C)c3n2)c1 | > 11.4 µM (inactive) | -0.695% (inactive) | 1 µM (active) | -5.64% (inactive) | -12.2% (inactive) | > 46 µM (inactive) | inactive | – | inactive | -0.403% (inactive) | 5.56 | 2.52 | – | – | – | inactive | inactive
